# The supplement of paper PMC10849652
# Targets with a hit are over-represented here; the source holds about 7,900 in all. About 0.6% of all pairs of compound and target were hits. Values without a mark were called inactive.
# Key:
# Experiment in all cases: log2 fold change, soluble protein after heating vs DMSO (PISA); higher = thermal stabilisation; K562 cells, 10 uM, 30 min; active = over 0.2 and 3.5 SD of the protein, either way, in both replicates (recomputed)
# [1] = compound: CS(=O)(=O)c1ccc(-c2cnc(N)c(C(=O)Nc3ccccc3)n2)cc1
# In short: (§1)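 K562 cells at 2×10^6 cells/mL were given 10 μM compound for 30 min. Aliquots then went through 3 min of heating across 48°C-58°C, were pooled, and were extracted in PBS with 0.5% NP-40 at 4°C, and the supernatant after 21,000xg for 90 min was quantified by TMTpro 16plex LC-MS/MS with channel sums equalised. Thermal stability relative to control samples, from duplicates, is given as log2 fold change.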
# crizotinib = compound: C[C@@H](Oc1cc(-c2cnn(C3CCNCC3)c2)cnc1N)c1c(Cl)ccc(F)c1Cl [crizotinib]
# In short: as §1
# [2] = compound: C[C@@H]1COCCN1C2=NC(=NC(=C2)C3(CC3)S(=O)(=O)C)C4=C5C=CNC5=CC=C4
# In short: as §1
# [3] = compound: C[C@H](C1=CC=C(C=C1)C(=O)NC2=C3C=CNC3=NC=C2)N
# In short: as §1
# duvelisib = compound: C[C@H](Nc1ncnc2nc[nH]c12)c1cc2cccc(Cl)c2c(=O)n1-c1ccccc1 [duvelisib]
# In short: as §1
# gandotinib = compound: Cc1cc(Nc2cc(CN3CCOCC3)c3nc(C)c(Cc4ccc(Cl)cc4F)n3n2)n[nH]1 [gandotinib]
# In short: as §1
# tozasertib = compound: Cc1cc(Nc2cc(N3CCN(C)CC3)nc(Sc3ccc(NC(=O)C4CC4)cc3)n2)n[nH]1 [tozasertib]
# In short: as §1
# [4] = compound: Cc1cc(SCc2sc(-c3ccc(C(F)(F)F)cc3)nc2C)ccc1OCC(=O)O
# In short: as §1
# doramapimod = compound: Cc1ccc(-n2nc(C(C)(C)C)cc2NC(=O)Nc2ccc(OCCN3CCOCC3)c3ccccc23)cc1 [doramapimod]
# In short: as §1
# ispinesib = compound: Cc1ccc(C(=O)N(CCCN)[C@@H](c2nc3cc(Cl)ccc3c(=O)n2Cc2ccccc2)C(C)C)cc1 [ispinesib]
# In short: as §1
# bafetinib = compound: Cc1ccc(NC(=O)c2ccc(CN3CC[C@H](N(C)C)C3)c(C(F)(F)F)c2)cc1Nc1nccc(-c2cncnc2)n1 [bafetinib]
# In short: as §1
# [5] = compound: Cc1cccc(CC(=O)N2CCc3c2ccc(-c2cn(C)c4ncnc(N)c24)c3F)n1
# In short: as §1
# nilotinib = compound: Cc1cn(-c2cc(NC(=O)c3ccc(C)c(Nc4nccc(-c5cccnc5)n4)c3)cc(C(F)(F)F)c2)cn1 [nilotinib]
# In short: as §1
# [6] = compound: Cc1nc(Nc2n[nH]c3c2CN(C(=O)N[C@H](CN(C)C)c2ccccc2)C3(C)C)c2sccc2n1
# In short: as §1
# dasatinib = compound: Cc1nc(Nc2ncc(C(=O)Nc3c(C)cccc3Cl)s2)cc(N2CCN(CCO)CC2)n1 [dasatinib]
# In short: as §1
# [7] = compound: Cc1ncc(-c2ccnc(Nc3ccc(S(C)(=O)=O)cc3)n2)n1C(C)C
# In short: as §1
# [8] = compound: Cn1cc(-c2ccc3c(c2)CCN3C(=O)Cc2cccc(C(F)(F)F)c2)c2c(N)ncnc21
# In short: as §1
# [9] = compound: Cn1cc(-c2ccc3nnc(C(F)(F)c4ccc5ncccc5c4)n3n2)cn1
# In short: as §1
# tipifarnib = compound: Cn1cncc1[C@@](N)(c1ccc(Cl)cc1)c1ccc2c(c1)c(-c1cccc(Cl)c1)cc(=O)n2C [tipifarnib]
# In short: as §1
# mubritinib = compound: FC(F)(F)c1ccc(/C=C/c2nc(COc3ccc(CCCCn4ccnn4)cc3)co2)cc1 [mubritinib]
# In short: as §1
# UniProt Q92560, sequence (Q92560 whole entry, looked up): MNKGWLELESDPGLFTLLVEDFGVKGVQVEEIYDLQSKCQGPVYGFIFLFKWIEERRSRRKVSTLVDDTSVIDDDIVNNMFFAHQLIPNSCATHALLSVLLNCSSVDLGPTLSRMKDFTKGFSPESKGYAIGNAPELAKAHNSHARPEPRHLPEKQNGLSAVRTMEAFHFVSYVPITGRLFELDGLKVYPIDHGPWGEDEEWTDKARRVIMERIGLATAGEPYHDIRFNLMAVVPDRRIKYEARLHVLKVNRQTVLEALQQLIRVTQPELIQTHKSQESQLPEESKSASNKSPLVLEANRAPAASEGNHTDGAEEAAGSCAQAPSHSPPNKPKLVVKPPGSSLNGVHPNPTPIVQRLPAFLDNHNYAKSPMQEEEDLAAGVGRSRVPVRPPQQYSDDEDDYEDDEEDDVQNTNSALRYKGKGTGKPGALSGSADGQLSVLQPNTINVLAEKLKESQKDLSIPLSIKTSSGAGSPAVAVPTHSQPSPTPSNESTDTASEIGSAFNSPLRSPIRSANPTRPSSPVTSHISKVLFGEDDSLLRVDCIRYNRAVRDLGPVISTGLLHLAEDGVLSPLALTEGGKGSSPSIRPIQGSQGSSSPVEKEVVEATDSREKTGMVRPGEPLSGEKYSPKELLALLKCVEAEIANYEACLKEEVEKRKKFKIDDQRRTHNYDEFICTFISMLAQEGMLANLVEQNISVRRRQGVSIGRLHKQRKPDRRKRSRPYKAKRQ
# UniProt Q8N6D5, sequence (Q8N6D5 whole entry, looked up): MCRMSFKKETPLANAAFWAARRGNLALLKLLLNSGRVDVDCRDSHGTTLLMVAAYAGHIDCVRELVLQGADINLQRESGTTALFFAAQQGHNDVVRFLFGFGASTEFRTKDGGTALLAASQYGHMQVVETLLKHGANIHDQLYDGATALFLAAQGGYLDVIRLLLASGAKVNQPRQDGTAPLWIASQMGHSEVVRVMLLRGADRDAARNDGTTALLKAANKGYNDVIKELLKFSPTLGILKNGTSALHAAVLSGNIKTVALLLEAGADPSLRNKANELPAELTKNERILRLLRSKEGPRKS
# UniProt Q9UKV3, sequence (Q9UKV3 whole entry, looked up): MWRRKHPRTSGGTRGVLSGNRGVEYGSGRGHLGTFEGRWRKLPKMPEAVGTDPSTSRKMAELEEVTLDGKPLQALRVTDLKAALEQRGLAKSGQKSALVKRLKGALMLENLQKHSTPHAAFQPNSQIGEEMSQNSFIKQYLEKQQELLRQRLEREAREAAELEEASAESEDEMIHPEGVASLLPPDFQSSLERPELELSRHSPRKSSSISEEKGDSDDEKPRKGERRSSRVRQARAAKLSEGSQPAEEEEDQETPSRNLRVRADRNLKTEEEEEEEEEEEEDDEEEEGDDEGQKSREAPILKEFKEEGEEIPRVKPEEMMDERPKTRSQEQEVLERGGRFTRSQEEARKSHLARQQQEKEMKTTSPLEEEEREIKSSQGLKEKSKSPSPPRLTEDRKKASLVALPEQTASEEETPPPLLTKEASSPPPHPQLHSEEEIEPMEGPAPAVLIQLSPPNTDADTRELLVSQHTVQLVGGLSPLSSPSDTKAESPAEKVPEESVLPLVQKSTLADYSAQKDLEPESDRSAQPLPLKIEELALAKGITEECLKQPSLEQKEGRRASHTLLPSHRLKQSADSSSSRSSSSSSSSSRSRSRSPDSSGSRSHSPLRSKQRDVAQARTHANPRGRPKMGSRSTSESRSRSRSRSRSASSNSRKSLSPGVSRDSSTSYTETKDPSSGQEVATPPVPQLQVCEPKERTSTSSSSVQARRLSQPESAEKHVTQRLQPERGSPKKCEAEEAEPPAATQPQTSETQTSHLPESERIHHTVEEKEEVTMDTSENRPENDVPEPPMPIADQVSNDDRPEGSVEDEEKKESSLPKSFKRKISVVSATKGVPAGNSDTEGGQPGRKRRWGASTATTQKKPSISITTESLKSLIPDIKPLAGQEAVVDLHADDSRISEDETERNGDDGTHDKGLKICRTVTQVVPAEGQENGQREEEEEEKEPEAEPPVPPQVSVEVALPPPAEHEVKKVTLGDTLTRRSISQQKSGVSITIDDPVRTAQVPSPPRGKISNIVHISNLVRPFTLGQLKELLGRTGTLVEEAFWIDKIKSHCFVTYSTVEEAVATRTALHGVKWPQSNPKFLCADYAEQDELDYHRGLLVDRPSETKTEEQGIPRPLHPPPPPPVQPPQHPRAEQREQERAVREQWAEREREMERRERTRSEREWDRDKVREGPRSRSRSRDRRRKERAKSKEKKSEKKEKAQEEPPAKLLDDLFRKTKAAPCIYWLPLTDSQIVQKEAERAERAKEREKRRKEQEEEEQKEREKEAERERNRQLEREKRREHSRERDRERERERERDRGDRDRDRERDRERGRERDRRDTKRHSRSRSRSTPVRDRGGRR
# UniProt Q86UU0, sequence (Q86UU0 whole entry, looked up): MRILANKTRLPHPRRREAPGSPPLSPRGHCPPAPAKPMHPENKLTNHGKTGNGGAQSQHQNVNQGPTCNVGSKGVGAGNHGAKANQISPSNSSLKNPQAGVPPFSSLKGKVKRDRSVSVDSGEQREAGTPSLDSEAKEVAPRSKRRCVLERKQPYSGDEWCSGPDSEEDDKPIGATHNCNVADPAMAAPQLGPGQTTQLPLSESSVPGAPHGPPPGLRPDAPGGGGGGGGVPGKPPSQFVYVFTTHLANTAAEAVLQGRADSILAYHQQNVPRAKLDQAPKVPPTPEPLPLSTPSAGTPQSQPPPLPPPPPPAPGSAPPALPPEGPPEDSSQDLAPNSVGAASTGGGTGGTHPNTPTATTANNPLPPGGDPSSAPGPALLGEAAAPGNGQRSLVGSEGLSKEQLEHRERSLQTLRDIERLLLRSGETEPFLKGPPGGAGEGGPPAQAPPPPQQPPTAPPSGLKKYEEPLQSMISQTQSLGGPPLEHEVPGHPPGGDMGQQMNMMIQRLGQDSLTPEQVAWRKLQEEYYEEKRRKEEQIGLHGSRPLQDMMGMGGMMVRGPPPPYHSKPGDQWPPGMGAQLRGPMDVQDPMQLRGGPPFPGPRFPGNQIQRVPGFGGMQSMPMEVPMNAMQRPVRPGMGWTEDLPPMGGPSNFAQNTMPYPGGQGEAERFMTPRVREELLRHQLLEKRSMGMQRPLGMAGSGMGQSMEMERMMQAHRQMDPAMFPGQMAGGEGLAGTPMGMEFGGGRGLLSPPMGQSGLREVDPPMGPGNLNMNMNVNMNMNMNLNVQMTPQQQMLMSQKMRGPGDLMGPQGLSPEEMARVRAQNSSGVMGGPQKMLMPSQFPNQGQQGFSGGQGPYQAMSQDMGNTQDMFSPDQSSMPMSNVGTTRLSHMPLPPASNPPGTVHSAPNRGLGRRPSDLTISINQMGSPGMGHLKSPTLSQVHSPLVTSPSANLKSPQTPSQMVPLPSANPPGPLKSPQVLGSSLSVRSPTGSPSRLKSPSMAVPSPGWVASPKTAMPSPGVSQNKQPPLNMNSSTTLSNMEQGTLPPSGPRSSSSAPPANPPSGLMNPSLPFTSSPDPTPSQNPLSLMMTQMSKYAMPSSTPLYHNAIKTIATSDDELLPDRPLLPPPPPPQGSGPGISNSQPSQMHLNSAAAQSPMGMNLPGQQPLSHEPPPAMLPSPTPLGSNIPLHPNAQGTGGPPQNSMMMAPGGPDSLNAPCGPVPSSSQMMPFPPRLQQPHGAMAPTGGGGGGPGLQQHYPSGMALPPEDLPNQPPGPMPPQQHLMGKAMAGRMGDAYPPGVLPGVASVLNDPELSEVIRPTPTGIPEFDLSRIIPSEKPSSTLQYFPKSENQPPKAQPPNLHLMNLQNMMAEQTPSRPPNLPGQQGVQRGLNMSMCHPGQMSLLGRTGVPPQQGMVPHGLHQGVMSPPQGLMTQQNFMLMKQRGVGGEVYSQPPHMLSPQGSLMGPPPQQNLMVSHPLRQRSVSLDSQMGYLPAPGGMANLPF
# UniProt Q5T9A4, sequence (Q5T9A4 whole entry, looked up): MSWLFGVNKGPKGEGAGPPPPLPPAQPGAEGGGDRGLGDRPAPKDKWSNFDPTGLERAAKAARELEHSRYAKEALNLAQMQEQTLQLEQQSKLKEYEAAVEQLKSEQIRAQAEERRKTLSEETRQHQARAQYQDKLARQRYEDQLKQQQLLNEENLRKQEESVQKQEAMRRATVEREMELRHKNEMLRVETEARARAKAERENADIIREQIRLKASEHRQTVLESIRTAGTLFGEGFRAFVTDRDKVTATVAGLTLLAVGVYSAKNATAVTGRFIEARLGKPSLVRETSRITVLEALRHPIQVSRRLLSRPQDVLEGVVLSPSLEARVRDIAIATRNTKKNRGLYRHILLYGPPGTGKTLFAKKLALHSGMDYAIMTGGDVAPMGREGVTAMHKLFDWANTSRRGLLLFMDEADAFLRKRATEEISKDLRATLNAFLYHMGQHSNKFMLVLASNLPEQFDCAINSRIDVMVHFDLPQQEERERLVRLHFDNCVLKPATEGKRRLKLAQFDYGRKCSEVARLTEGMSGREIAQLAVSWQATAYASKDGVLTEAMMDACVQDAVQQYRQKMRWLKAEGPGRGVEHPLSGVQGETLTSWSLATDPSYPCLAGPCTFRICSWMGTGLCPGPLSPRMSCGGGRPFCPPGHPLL
# UniProt P56211, sequence (P56211 whole entry, looked up): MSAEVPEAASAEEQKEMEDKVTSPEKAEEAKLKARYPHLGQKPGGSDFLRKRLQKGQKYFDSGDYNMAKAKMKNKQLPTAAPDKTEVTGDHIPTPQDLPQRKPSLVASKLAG
# UniProt P08758, sequence (P08758 whole entry, looked up): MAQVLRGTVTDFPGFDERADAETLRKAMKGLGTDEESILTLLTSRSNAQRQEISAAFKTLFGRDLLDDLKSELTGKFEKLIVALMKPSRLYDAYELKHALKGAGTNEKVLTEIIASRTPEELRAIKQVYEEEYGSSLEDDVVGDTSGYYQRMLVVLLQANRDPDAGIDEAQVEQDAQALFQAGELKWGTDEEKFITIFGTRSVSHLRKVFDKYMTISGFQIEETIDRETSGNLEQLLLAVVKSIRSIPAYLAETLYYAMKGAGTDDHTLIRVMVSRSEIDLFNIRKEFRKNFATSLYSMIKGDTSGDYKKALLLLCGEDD
Target,log2 fold change [1],log2 fold change (crizotinib),log2 fold change [2],log2 fold change [3],log2 fold change (duvelisib),log2 fold change (gandotinib),log2 fold change (tozasertib),log2 fold change [4],log2 fold change (doramapimod),log2 fold change (ispinesib),log2 fold change (bafetinib),log2 fold change [5],log2 fold change (nilotinib),log2 fold change [6],log2 fold change (dasatinib),log2 fold change [7],log2 fold change [8],log2 fold change [9],log2 fold change (tipifarnib),log2 fold change (mubritinib)
APLP2 (UniProt Q06481),0,0.032,-0.012,-0.035,0.088,0.117,0.103,-0.049,0.049,0.16,0.054,-0.063,0.156,-0.144,0.118,0.052,-0.007,-0.164,-0.01,-0.011
ACIN1 (UniProt Q9UKV3),-0.011,-0.014,0.068,-0.12,0.005,0.01,-0.003,0.002,0.029,0.007,0.022,-0.037,0.086,-0.444 (active),0.016,-0.065,0.117,-0.027,0.026,0.049
ANXA5 (UniProt P08758),0.03,0.045,0.108,-0.002,0.043,-0.083,0.041,0.052,-0.059,0.006,0.019,0.058,-0.015,-0.052,-0.079,0.006,0.017,0.025,-0.061,0.009
ATAD3B (UniProt Q5T9A4),0.009,-0.171,-0.112,0.191,-0.05,0.033,0.034,0.105,0.137,-0.544 (active),-0.014,0.018,-0.072,-0.039,-0.099,0.027,-0.103,-0.186,0.03,-0.37
ANAPC2 (UniProt Q9UJX6),-0.025,-0.084,0.034,0.035,0.027,-0.044,0.012,0.028,0.022,-0.02,-0.048,0.024,-0.004,-0.053,-0.04,0.003,-0.005,-0.036,-0.005,0.049
BAP1 (UniProt Q92560),0.07,-0.078,0,0.126,-0.089,0.076,0.079,0.085,0.112,-0.043,0.252,-0.071,0.007,0.053,-0.031,0.006,-0.086,-0.064,0.076,-0.201
ANKRD29 (UniProt Q8N6D5),0.125,0.019,0.042,-0.043,0.139,0.185,-0.072,0.017,0.097,-0.055,0.063,-0.027,-0.09,-0.057,-0.002,0.053,0.22,0.133,-0.223,0.083
ARPP19 (UniProt P56211),-0.017,0.059,0.006,-0.106,-0.082,0.019,-0.031,-0.106,-0.037,0.048,-0.057,0.005,0.02,-0.041,0.045,-0.004,0.033,-0.022,-0.055,0.002
BCL9L (UniProt Q86UU0),0.029,0.085,0.018,-0.002,-0.011,0.097,-0.076,-0.112,0.006,0.025,0.043,0,-0.046,-0.064,0.018,0.053,-0.013,-0.031,0.014,0.026
